Screening data (PubChem BioAssay)
Vaccinia pol inh – blocks vaccinia virus processive DNA synthesis; normalized absorbance, % (no concentration beside the values); in vitro processive DNA synthesis, absorbance read-out; active compounds read low; actives 0.94% (n = 46,000); in the data active means normalized absorbance mostly below about 85%, no sharp cut-off; inactive means mostly above about 86%
Numbers stand for hits; 0 = inactive; ! = repeats disagree. Many of the other results were omitted from the sample, so hits are more common in it than they were.

SMILES	Vaccinia pol inh
CC1CCCC(C)N1C(=O)c1scc2c1OCCO2 (configuration not stated)	0
CC(C)c1ccc(/C=C\C(=O)O)cc1	0
N#CCCN(C(=O)Cn1c(Cc2ccccc2)nc2ccccc21)c1ccccc1	0
Cc1cc(C)n2cc(CN)nc2n1	0
CCn1c2ccccc2n2cc(-c3ccccc3)nc12	0
O=C(O)c1ccc2c(c1)N(Cc1ccc(Cl)cc1)CCS2	72.1
CC(=S)/C=C1\Sc2ccccc2N1C	0
CSc1ccccc1NC(=S)Nc1cccnc1	0
COc1ccc2cc(S(=O)(=O)N3CCN(Cc4ccccc4)CC3)ccc2c1	0
COc1ccc(Cl)cc1NC(=O)COC(=O)CCC1CCCCC1	0
O=C(O)c1ccc2[nH]c3c(c2c1)CSCC3	0
CC(C)Cn1c(=S)[nH]c2ccccc21	0
CC1CCCCN1C(=O)CSc1nnc(-c2ccccc2)o1 (configuration not stated)	0
Cc1ccc(Sc2cn[nH]c2C)cc1	73
O=C(CSc1ncnc2c1oc1ccccc12)c1ccccc1	0
CSCCC(C(=O)O)N1C(=O)/C(=C/c2ccc(O)cc2)SC1=S (configuration not stated)	0
Cc1ccc2nc(NCc3ccccc3)sc2c1	0
Cc1ccc(N=Cc2ccc(F)c(F)c2)cc1C	0
CC[C@H](C)[C@H](N)C(=O)N[C@@H](CC(N)=O)C(=O)N[C@@H](CC(C)C)C(=O)N[C@@H](CCCCN)C(=O)N[C@@H](C)C(=O)N[C@@H](CC(C)C)C(=O)N[C@@H](C)C(=O)N[C@@H](C)C(=O)N[C@@H](CC(C)C)C(=O)N[C@@H](C)C(=O)N[C@@H](CCCN)C(=O)N[C@@H](C)C(=O)N[C@@H](CC(C)C)C(=O)N[C@@H](CC(C)C)C(N)=O	45.2
CCN1CCC(N(Cc2cccc(OC)c2)C(=O)NC23CC4CC(CC(C4)C2)C3)CC1	0
COc1ccc2c(c1OC)C(=O)OC2[C@H]1c2c(cc3c(c2OC)OCO3)CCN1C (some centres not stated)	0
Cc1cccc(NS(=O)(=O)c2cccs2)c1C	0
Nc1sc2c(c1C(=O)c1ccccc1)CCCC2	0
Nc1[nH]ncc1-c1ccc(-n2cccc2)cc1	0
Cc1ccccc1NC1=NC(C)(C)CS1	0
SMILES	Vaccinia pol inh
Cc1ccc2cc(CCNC(=O)c3ccccc3)c(=O)[nH]c2c1	0
CC(=Nc1ccc(C(=O)O)cc1)c1cc2c(=O)n(C)c3ccccc3c2oc1=O	0
O=C(Nc1ccccc1-c1nc2ccccc2[nH]1)C1=COCCO1	0
O=C1NC(=S)S/C1=C/c1ccc(-c2cccc(C(F)(F)F)c2)o1	80
COc1ccc(-c2cc(=Nc3ccc(C)cc3C)c3cc(O)ccc3o2)cc1	0
CC(=O)Nc1ccc(C(=O)OCC(=O)N2CCc3ccccc32)cc1	0
CCc1cc(-c2[nH]ncc2Oc2ccccc2)c(O)cc1O	0
COc1ccc2c(c1)-c1ccccc1S(=O)(=O)N2C	0
Oc1ccc(Br)cc1C=NCc1ccccc1	0
Cc1cccc2c1-c1sc(C(=O)NCCN3CCCCC3C)cc1CO2 (configuration not stated)	0
Cc1ccc(S(=O)(=O)NC(=O)N2CCCN(c3ccc(C(F)(F)F)cn3)CC2)cc1	0
CP(=O)(O)c1nccn1-c1ccc(Cl)nn1	0
Nc1sc2ccccc2[n+]1CC(=O)Nc1ccc(Cl)cc1	0
Cc1nc(-c2ccc3ccccc3n2)cn1Cc1ccc(F)cc1	0
COc1ccc2c(C)cc3nncn3c2c1	77.7
Nc1ccc(Br)cc1C(NCC(=O)O)c1ccccc1 (configuration not stated)	0
Nc1sc(-c2ccccc2)c(Cc2ccccc2)c1C(=O)O	90
CC1(C)CN(c2cccc(N3CC(C)(C)C3=O)n2)C1=O	0
O=C(Cc1ccccc1OC(=O)c1ccccc1)c1ccccc1	0
O=C(CSC1=NCCS1)N1CCC(Cc2ccccc2)CC1	0
Cc1ccc(CN2C(=O)CSc3ccc(NC(=O)NCc4ccccc4)cc32)cc1	0
Cc1cc(C)c(C(=O)Cn2c(=S)[nH]c3ccccc32)c(C)c1	0
c1ccc([S+]2c3ccccc3Nc3ccccc32)cc1	0
CN(C)Cc1c[nH]c2ccccc12	0
CC(C)(C)NC(=O)N1CCN(c2cc(C(F)(F)F)ccn2)CC1	78
SMILES	Vaccinia pol inh
CCN1C(=O)c2ccc(-c3nc4cc(Cl)ccc4c(=O)o3)cc2C1=O	0
S=c1nc2[nH]c(=S)[nH]c(=S)c2c(-c2ccco2)[nH]1	60.2
Cc1ccc2[nH]c(-c3ccccc3)c(CN3CCCC3)c(=O)c2c1	0
CN1C(=O)C[C@H](C(=O)O)[C@H]1c1cccnc1	0
Clc1cc(N=Cc2cccnc2)ccc1N=Cc1cccnc1	0
Oc1cccc(-c2nc3ccccc3[nH]2)c1	0
COc1ccc(/C=C/C(=O)N(C)c2ccccc2)cc1OC	0
COc1ccc2cc3cc(C(=O)NCCCN4CCCCCC4)oc3nc2c1	62.9
Cc1ccc(NCC(O)Cn2c3ccccc3c3ccccc32)cc1 (configuration not stated)	0
CC(C)(CO)NCC(O)Cn1c2ccccc2c2ccccc21 (configuration not stated)	65
CN(C)CCNc1cc(-c2cccnc2)nc2ccccc12	48
Cn1c2ccccc2c2c3c(c4c5ccccc5n(CCC#N)c4c21)CNC3=O	0
O=C(O)C12CCC(C(=O)O)(CC1)CC2	0
C=CCNc1nc(Cl)nc(NCC(=O)OCC)n1	0
CC(C)Oc1cccc2c1CCN(Cc1ccccc1)C2=O	0
CCN(CC)/N=N/c1[nH]nc2nc(C)cc(C)c12	0
O=C1CCCN1c1ccc(S(=O)(=O)Nc2noc3ccccc23)cc1	0
Nc1cc(C(=O)O)ccc1NCC1CCCO1 (configuration not stated)	0
CCCc1cc(=O)[nH]c(SCC(=O)N2c3ccccc3Sc3ccccc32)n1	0
CC(C)(C)NC(=O)N1CCN(c2nc(-c3ccccc3)ns2)CC1	66
CCCC[C@@H](C=O)NC(=O)[C@H](CC(C)C)NC(=O)[C@H](CC(C)C)NC(C)=O	0
CCOc1ccc(N2CCc3c2nc2ccc(Br)cc2c3N)cc1	0
FC(F)(F)c1cc(Cl)nc(-c2ccncc2)n1	0
CCOc1ccc(-c2nc3ccc(-c4nc5ccc(N6CCN(C)CC6)cc5[nH]4)cc3[nH]2)cc1	23
Cc1[nH]n(-c2cccc(Cl)c2)c(=O)c1N=O	67.3
SMILES	Vaccinia pol inh
CN(C)C(=O)COC(=O)c1cccc(Oc2ccccc2)c1	0
Cc1ccc(/C=C2\N=C(c3ccccc3)OC2=O)o1	0
Cc1ccc(C)n1-c1cccc(C(=O)O)c1	11
c1ccc2cc(CNCCc3ccc4c(c3)OCO4)ccc2c1	0
Cc1ccc2[nH]c(=O)c(CN3CCOCC3)c(-c3ccccc3)c2c1	66.7
CC(C)Nc1cc(Br)c2noc3c2c1C(=O)c1ccccc1-3	0
COc1ccccc1/C=C1\CS/C(=C\c2ccccc2OC)C1=O	0
Cc1cccc(C(=O)OCC(=O)N2CC(C)CC(C)C2)c1O (configuration not stated)	0
NC(Cc1ccccc1F)C(=O)O (configuration not stated)	0
